Assay outcomes: PubChem, National Center for Advancing Translational Sciences (NCATS)
TRHR ag: qHTS for Small Molecule Agonists and Allosteric Enhancers of Human TRH Receptor: Primary Screen for Agonists. Thyrotropin-releasing hormone receptor (Homo sapiens), P34981. TRHR cells, calcium flux fluo-8, FDSS agonist mode. activation, % at 2 µM. 360,000 tested, 0.18% active. AID 493084, 2011; further: 0% is about no effect
Target sequence (P34981 whole entry, looked up): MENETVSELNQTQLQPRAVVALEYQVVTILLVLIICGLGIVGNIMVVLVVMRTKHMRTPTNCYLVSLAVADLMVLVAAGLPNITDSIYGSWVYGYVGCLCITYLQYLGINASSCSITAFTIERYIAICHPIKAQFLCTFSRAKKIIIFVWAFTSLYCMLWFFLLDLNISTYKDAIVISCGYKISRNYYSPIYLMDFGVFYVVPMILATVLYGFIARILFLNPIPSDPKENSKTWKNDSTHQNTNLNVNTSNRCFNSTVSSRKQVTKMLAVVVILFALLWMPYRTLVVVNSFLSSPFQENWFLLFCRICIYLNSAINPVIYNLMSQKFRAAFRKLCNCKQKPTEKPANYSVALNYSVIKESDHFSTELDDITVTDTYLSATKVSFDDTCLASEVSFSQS
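Agonist-mode FDSS calcium read (Ex 480/Em 530, 1 s cycles) in 1536-well TRHR cells with fluo-8 dye, after 10-cycle baseline and 23 nL compound addition; TRH at EC20 (10 nM final) added afterwards for the enhancer phase.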
D1 antag: Antagonist of Human D 1 Dopamine Receptor: qHTS | HEK293 TREx D1 cells, calcium flux, dopamine EC80; stronger effect = lower value | activity change, negative = inhibition, % at 10 µM | 360,000 tested, 3.2% active | AID 504652, 2011; in the data active means activity change below about -30%; further: on the % scale 0 is the no-effect control and ±100 the full control effect
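HEK293 T-REx cells expressing inducible, force-coupled D1 receptor; no-wash Ca dye, 30–90 min RT. Cmpd → 180 s read at 1 Hz → EC80 DA → 180 s read.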
TRHR enhancer: qHTS for Small Molecule Agonists and Allosteric Enhancers of Human TRH Receptor: Primary Screen for Enhancers. enhancement, % at 2 µM. Thyrotropin-releasing hormone receptor (Homo sapiens), P34981. TRHR cells, fluo-8 calcium fluorescence, EC20 TRH enhancement. 360,000 tested, 0.66% active; in the data active means enhancement above about 30%; further: 0% is about no effect
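TRHR-expressing cells loaded with fluo-8 calcium dye were read kinetically (ex 480/em 530) during compound addition, then stimulated with an EC20 of TRH (10 nM final). Enhancement of the Gq-mediated intracellular calcium response was scored.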
D1 ag: Allosteric Agonists of the Human D1 Dopamine Receptor: qHTS | activation, % at 2 µM | 360,000 tested, 1% active | AID 504660, 2011 | D(1A) dopamine receptor (Homo sapiens), P21728 | HEK293 T-REx D1 cells, calcium flux, agonist mode; further: 0% is about no effect
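Inducible HEK293 T-REx D1 cells, force-coupled to calcium signalling, were plated at 4000 cells/well with tetracycline and held overnight at 30 C. After no-wash calcium dye loading, compound-evoked calcium rise over 180 s flagged agonists.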
D1 potentiator: Potentiators of Human D1 Dopamine Receptor: qHTS | HEK293 TREx D1 cells, calcium flux, dopamine EC20 potentiation | potentiation, % at 10 µM | 360,000 tested, 0.036% active; in the data active means potentiation above about 30%; further: 0% is about no effect
* marks the source's active call; other numbers are inactive results. This is a sample that favours compounds with a hit; in the whole collection about 4.7% have one here. Unless noted, no stated cut-off is given here; in the data, active means activation above about 30%; inactive means the rest.

For O=[N+]([O-])c1ccc(NC(=S)NCCc2ccc(Cl)cc2)cc1 the results were TRHR ag 2, D1 antag -23, TRHR enhancer -11, D1 ag 15 and D1 potentiator -12.
For NCCSc1c(-c2ccccc2)[nH]c2ccccc12 the results were TRHR ag -3, D1 antag -37*, TRHR enhancer 0, D1 ag 11 and D1 potentiator -3.
COc1ccccc1NC(=O)CN(c1ccc(C)cc1)S(=O)(=O)c1c(C)n[nH]c1C was read as TRHR ag -1, D1 antag -54*, TRHR enhancer 2, D1 ag 4 and D1 potentiator -8.
`CCOC(=O)C1=C(COC(=O)COc2ccccc2C(C)C)NC(=O)NC1C` (stereo not drawn) gave TRHR ag 0, D1 antag 15, TRHR enhancer 4, D1 ag 2 and D1 potentiator -7.
COc1ccc(CNC(=O)CN(c2ccccc2OC)S(=O)(=O)c2ccc(C)cc2)cc1 was read as TRHR ag 0, D1 antag -32*, TRHR enhancer 0, D1 ag 44* and D1 potentiator 0.
For O=c1cc(-c2ccccc2)n2c(SCc3c(F)cccc3Cl)nnc2[nH]1 the results were TRHR ag 0, TRHR enhancer 3, D1 ag -3 and D1 potentiator 4.
`CCC1Oc2ccccc2N(CC(=O)NCCC2=CCCCC2)C1=O` (stereo not drawn) gave TRHR ag -1, D1 antag -34*, TRHR enhancer -1, D1 ag 6 and D1 potentiator -1.
For CCN(C(=O)c1cc2c(Cl)nc3ccccc3c2s1)c1cccc(Cl)c1 the results were TRHR ag 0, D1 antag 0, TRHR enhancer 7, D1 ag 0 and D1 potentiator -2.
For CCn1ncc(C2=NOC(C(=O)Nc3cnn(C45CC6CC(CC(C6)C4)C5)c3)C2)c1C (stereo not drawn) the results were TRHR ag 2, D1 antag -25, TRHR enhancer 4, D1 ag 34* and D1 potentiator -4.
`Cc1nc2c(-c3ccccc3)c(C)nn2c(C)c1CCC(=O)Nc1ccccc1F` gave TRHR ag 0, D1 antag -9, TRHR enhancer 5, D1 ag -1 and D1 potentiator -6.
O=C(N/N=C/c1ccc([N+](=O)[O-])o1)c1cc2ccccc2o1 was read as TRHR ag 0, D1 antag 6, TRHR enhancer 5, D1 ag 1 and D1 potentiator -4.
`CCOC(=O)c1cc2c(ccn2C)n1CC(=O)N1CCN(c2ccc(F)cc2)CC1` gave TRHR ag 0, D1 antag 13, TRHR enhancer 1, D1 ag 0 and D1 potentiator 6.
`Nc1cc(=O)nc(SCC(=O)Nc2ccc(F)cc2)n1-c1ccc(Cl)cc1` gave TRHR ag 0, D1 antag -6, TRHR enhancer -3, D1 ag -1 and D1 potentiator 0.
CN(CC(=O)Nc1ccccc1Cl)C(=O)Cn1nnc(-c2ccc(F)cc2)n1 was read as TRHR ag 0, D1 antag -47*, TRHR enhancer -4, D1 ag 1 and D1 potentiator -3.
CCn1c(-c2ccc(S(=O)(=O)N3CCOCC3)cc2)csc1=Nc1ccc(C)c(Cl)c1 was read as TRHR ag 0, D1 antag -37*, TRHR enhancer 19, D1 ag 1 and D1 potentiator -4.
CSCC(C)N1CCC(Oc2cccc(C(=O)NCc3ccccn3)c2)CC1 (stereo not drawn) was read as TRHR ag 0, D1 antag -63*, TRHR enhancer 1, D1 ag 4 and D1 potentiator -11.
`NC1=NC(=Nc2ccc(Br)cc2)c2ccccc21` gave TRHR ag 0, D1 antag -33*, TRHR enhancer -3, D1 ag -1 and D1 potentiator -10.
`CC(C)N=c1c([N+](=O)[O-])nn(C)n1O` gave TRHR ag 0, D1 antag -58*, TRHR enhancer 4, D1 ag 2 and D1 potentiator -4.
For CCCCOc1ccc(/C=C/C(=O)Nc2ccc([N+](=O)[O-])cc2C)cc1 the results were TRHR ag 4, D1 antag -4, TRHR enhancer -2, D1 ag 4 and D1 potentiator -2.
O=C(CCc1ccccc1)NC1CC(=O)N(c2cccc(F)c2)C1 (stereo not drawn) was read as TRHR ag 0, TRHR enhancer 37*, D1 ag -1 and D1 potentiator 1.
`COc1ccccc1/C=C/CN1CCC(n2nccc2NC(=O)CCc2ccccc2)CC1` gave TRHR ag 1, D1 antag -12, TRHR enhancer 7, D1 ag 31* and D1 potentiator -8.
`COCCNC(=O)C(=O)Nc1cc2c3c(c1)CCC(=O)N3CCC2` gave TRHR ag 0, D1 antag -31*, TRHR enhancer 5, D1 ag 3 and D1 potentiator -8.
Cc1cc(C)cc(NC(=O)CSCc2cc(=O)c3ccc(C)c(C)c3[nH]2)c1 was read as TRHR ag 0, D1 antag -3, TRHR enhancer 1, D1 ag 1 and D1 potentiator 5.
Screening COc1cc(NC(=O)c2c(C)oc3c2C2=NCCN2C=N3)cc(OC)c1OC returned TRHR ag 0, D1 antag 2, TRHR enhancer 1, D1 ag 1 and D1 potentiator -8.
Screening O=C(Cn1cc2c(n1)CCCC2)NCCCN1CCN(c2ccccc2F)CC1 returned TRHR ag 0, D1 antag -35*, TRHR enhancer 2, D1 ag 0 and D1 potentiator -8.
For Cc1ccc(Cl)cc1NC(=O)C1C2CCC(O2)C1C(=O)O (stereo not drawn) the results were TRHR ag 0, D1 antag -35*, TRHR enhancer -2, D1 ag -1 and D1 potentiator -1.
Screening Cn1ccc(C(=O)Nc2ccc(Br)cc2Br)n1 returned TRHR ag 0, D1 antag -43*, TRHR enhancer -2, D1 ag 1 and D1 potentiator -16.
For COc1ccc(OCC2NCCc3cc(OC)c(OC)cc32)cc1 (stereo not drawn) the results were TRHR ag 1, D1 antag -9, TRHR enhancer 1, D1 ag 7 and D1 potentiator -3.
